Screening results from PubChem.
USP2a inh: qHTS Assay for Inhibitors of Ubiquitin-specific Protease USP2a; USP2a enzymatic assay, qHTS inhibition; Potency, µM (doses to about 38.3 µM), inactives show at the highest dose activity change, negative = inhibition, usual class: inhibitors; actives 0.1% (n = 60,000); note: potency is the fitted concentration of half-maximal effect; nearly all actives have a fitted effect of over 60% in size
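Coupled readout: USP2-cleaved Ub-PLA2 (20nM final) turns over NBD C6-HPC (20uM final), Ex 460nm/Em 535nm after 2.5 h, time-zero read flagging artifacts. Enzyme (20nM final, pH 8.0 Tris) given 30 min RT with compound first; NEM defines full inhibition.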
BRCT inh red: qHTS Assay for Inhibitors of BRCT-Phosphoprotein Interaction (Red Fluorophore). Breast cancer type 1 susceptibility protein (Homo sapiens), P38398. BRCT-phosphopeptide binding, red fluorescence polarization. Potency, µM (highest dose often 76.9 µM), for inactives: at the top dose activity change, negative = inhibition, actives largely listed as inhibitors. actives 0.03% (n = 75,000). AID 892, 2007; note: % is set by controls: 0 for no effect and ±100 for the full control effect
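Rhodamine-labelled pBACH1 10-mer (100 nM) bound to BRCT domain (100 nM) at pH 7.3; compounds incubated 12 min room temperature, polarization read. Free peptide defines full inhibition; unlabelled decapeptide titrated as control.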
BRCT inh green: qHTS Assay for Inhibitors of BRCT-Phosphoprotein Interaction (Green Fluorophore); Potency, µM (series often up to 76.9 µM), for the others: at the highest dose activity change, negative = inhibition, usual class: inhibitors; actives 0.05% (n = 75,000); BRCA1 BRCT-phosphopeptide binding, green fluorescence polarization; Breast cancer type 1 susceptibility protein (Homo sapiens), P38398;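 note: potency is the fitted concentration of half-maximal effect; plate controls were peptide without protein for full effect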
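Compounds were incubated for 12 min at room temperature with a complex of 100 nM fluorescein-tagged pBACH1 decapeptide and 250 nM His-tagged BRCT protein. Buffer was phosphate pH 7.3 with EDTA, DTT and Tween 20. Disruption of binding lowers the polarization signal.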
Active calls of the source: *; u = inconclusive; x = not tested or not shown; [ ] = another dose, or the depositor's remark. An excerpt weighted towards active compounds, which were near 0.16% of everything screened. Calls come from the whole dose curve; as a rule, active = well fitted inhibition curve with a large enough effect; inconclusive = small, poorly fitted or top-dose-only effect; inactive = no such curve, though single readings can be large or run the other way.

SMILES	USP2a inh	BRCT inh red	BRCT inh green
Nc1ccc2ccccc2c1	x	0%	1%
CN(C)[C@@H]1C(=O)C(C(N)=O)=C(O)[C@]2(O)C(=O)C3=C(O)c4c(O)ccc(Cl)c4[C@](C)(O)[C@H]3C[C@@H]12	23%[17.1 µM]	0%[34.4 µM]	0%[34.4 µM]
CCOC(=O)N1CCC(NC(=O)CCc2nc(C3=CCN(C)CC3)no2)CC1	6%	0%	5%
C[n+]1c2cc(N)ccc2cc2ccc(N)cc21	69%	-8%	1.3µM*
O=P(O)(O)Cc1ccccc1OP(=O)(c1ccccc1)c1ccccc1	-6%	-2%	-2%
Cc1ccc(O)cc1	-15%	5%	-1%[3.08 µM]
CN(N=O)c1cc(O)ccc1O	16µM*	32µM*	u
CCOC(=O)c1ccc(NC(=O)c2c(O)[nH]c(=O)[nH]c2=O)cc1	77%	-2%	13µM*
CCC(=NC1CCN(Cc2ccccc2)CC1)c1c(O)[nH]c(=O)[nH]c1=O	8%	-2%	-1%
O=C(O)c1cccc([As]=[As]c2cccc(C(=O)O)c2)c1 (stereo unspecified)	x	2%[15.4 µM]	-4%[15.4 µM]
CN(C)C1C(=O)C(C(N)=O)=C(O)[C@@]2(O)C(=O)C3=C(O)c4c(O)ccc(Cl)c4[C@](C)(O)C3CC12 (stereo partly specified)	10µM*	-3%	-3%[3.08 µM]
CC(=O)[C@@H]1CC[C@H]2[C@H]3CC[C@H]4C[C@@H](O)CC[C@]4(C)[C@@H]3C(=O)C[C@@]12C	1%[17.1 µM]	-2%[34.4 µM]	1%[34.4 µM]
